{"source": "paper PMC4552634", "about": "“A New Set of Chemical Starting Points with Plasmodium falciparum Transmission-Blocking Potential for Antimalarial Drug Discovery” (PLoS ONE, 2015)", "note": "Screen size: about 13,000 compounds; about 3,200 (25%) showed an effect of 50% or more. The list shows a part of the results."}
{"system": "P. falciparum stage V gametocytes", "set-up": "BacTiter-Glo ATP luminescence viability of purified stage V gametocytes in 384-well plates, per cent inhibition versus DMSO", "conditions": "48 h, 5 µM; inhibitor", "units": {"% Inhibition": "%"}}
{"compound": "CCCC(=O)Nc1ccc(OCCCN(Cc2ccccc2C(F)(F)F)c2ccc(C#N)c(C(F)(F)F)c2)cc1", "note": "[TCMDC-135466]", "% Inhibition": 20.73}
{"compound": "O=C(/C=C/c1ccc(Cl)c(Cl)c1)NCCC1CCC(N2CCC(c3c[nH]c4ccccc34)CC2)CC1", "note": "(stereo not drawn) [TCMDC-139823]", "% Inhibition": 54.15}
{"compound": "CCCCc1ccc(NC(=O)Nc2cccc(CCNCc3ccccc3)c2)cc1", "note": "[TCMDC-141911]", "% Inhibition": -36.83}
{"compound": "CN1CCN(c2ccnc3cc4c(cc23)N(C(=O)Nc2ccc3c(c2)CCCC3=O)CC4)CC1", "note": "[TCMDC-139372]", "% Inhibition": 0.5076}
{"compound": "O=C(/C=C/c1ccc(Cl)c(Cl)c1)NCCCCCN1CCC(NC(=O)c2ccc(F)cc2)CC1", "note": "[TCMDC-135840]", "% Inhibition": 0.6546}
{"compound": "CCc1cn(CC(=O)N(CCOc2ccc(-c3ccc(C(F)(F)F)cc3)cc2)CCN(CC)CC)c(SCc2ccc(F)cc2)nc1=O", "note": "[TCMDC-140925]", "% Inhibition": 116.2}
{"compound": "CN(C)CCNC(=O)N1CCCN(c2ncnc3cc(-c4ccccc4)sc23)CC1", "note": "[TCMDC-134389]", "% Inhibition": -9.14}
{"compound": "COc1ccc(Cn2ncc3c4c(N)nc(N)nc4ccc32)cc1OC", "note": "[TCMDC-131934]", "% Inhibition": 49.54}
{"compound": "CC(=O)Nc1cccc(C(=O)Nc2ccc(-c3cccc(-c4nc5ccc(C(F)(F)F)cc5[nH]4)c3)cc2)c1", "note": "[TCMDC-132140]", "% Inhibition": -29.21}
{"compound": "COc1ccccc1-c1cccc(-c2cccc(NC(=O)c3ccc([N+](=O)[O-])o3)c2)n1", "note": "[TCMDC-124800]", "% Inhibition": 105.3}
{"compound": "CCOc1c(CNCCCNc2nc3ccccc3[nH]2)cc(Br)cc1OC", "note": "[TCMDC-140089]", "% Inhibition": 52.36}
{"compound": "O=C(/C=C/c1ccc(Cl)c(Cl)c1)N1CCC(CN2CCC(c3cn(CC(=O)N4CCCCC4)c4ccccc34)CC2)CC1", "note": "[TCMDC-134193]", "% Inhibition": 103}
{"compound": "O=C(NCc1ccc(Cl)c(Cl)c1)c1cc(CNC2CCNCC2)ccc1O", "note": "[TCMDC-140774]", "% Inhibition": 49.2}
{"compound": "COc1cc(F)c2nccc([C@@H](O)CN3CCC(NC(=O)OCc4ccccc4)C(F)C3)c2c1", "note": "(stereo partly drawn) [TCMDC-141734]", "% Inhibition": -30.04}
{"compound": "CCCc1cc([C@@H](O)[C@@H]2C[C@@H]3CCN2C[C@@H]3CC)c2ccccc2n1", "note": "[TCMDC-131428]", "% Inhibition": -9.828}
{"compound": "O=C(Nc1ccccc1O)c1ccc(S(=O)(=O)c2ccc(Cl)cc2)cc1", "note": "[TCMDC-123689]", "% Inhibition": 47.63}
{"compound": "COCCOc1ccc(C(F)(F)F)cc1NC(=O)Cc1c(F)cccc1Cl", "note": "[TCMDC-125025]", "% Inhibition": -70.46}
{"compound": "CCC(CO)NCC(O)Cn1c2ccc(Cl)cc2c2cc(Cl)ccc21", "note": "(stereo not drawn) [TCMDC-125711]", "% Inhibition": 55}
{"compound": "Cc1cc(NC(=O)c2ccco2)ccc1OC1CCN(Cc2ccccc2)CC1", "note": "[TCMDC-133965]", "% Inhibition": 12.37}
{"compound": "CN1CCN(c2ccc(CNc3ccc4ncc(-c5ccc(OC(F)(F)F)cc5)n4n3)cc2)CC1", "note": "[TCMDC-136689]", "% Inhibition": -0.7792}
{"compound": "Cc1cc(N2CCC(NS(=O)(=O)c3cccc4cccnc34)CC2)nc(Nc2cccc(C#N)c2)n1", "note": "[TCMDC-134212]", "% Inhibition": -0.7992}
{"compound": "CCc1c(C)c(C#N)c2nc3ccccc3n2c1NCc1ccco1", "note": "[TCMDC-124079]", "% Inhibition": 78.38}
{"compound": "COCCN1CCC(CN(C)CC(C)(C)c2nc(-c3ccc(Cl)c(O)c3)c(-c3ccncc3)[nH]2)CC1", "note": "[TCMDC-140899]", "% Inhibition": -71.13}
{"compound": "CN1CCN(CC(=O)Nc2cccc(-c3ccc(-c4nc5ccc(F)cc5[nH]4)cc3)c2)CC1", "note": "[TCMDC-136978]", "% Inhibition": 78.56}
{"compound": "O=C(O)C(F)(F)F.c1ccc(-n2ncc(CNCc3ccc(-c4cccc(-c5nc6ccccc6[nH]5)c4)cc3)n2)cc1", "note": "[TCMDC-132564]", "% Inhibition": -40.42}
{"compound": "NC1CCN(Cc2cccc(-c3ccc(-c4nc5ccc(F)cc5[nH]4)cc3)c2)C1", "note": "(stereo not drawn) [TCMDC-133853]", "% Inhibition": 40.4}
{"compound": "Cc1ccccc1C1CCN(C2CCC(NC(=O)c3cc(-c4ccc(Cl)cc4)cs3)CC2)CC1", "note": "(stereo not drawn) [TCMDC-133529]", "% Inhibition": 65.99}
{"compound": "Cc1cc(N2CCC(NS(=O)(=O)c3ccc(F)cc3)CC2)nc(Nc2cccc(C#N)c2)n1", "note": "[TCMDC-134214]", "% Inhibition": 18.32}
{"compound": "CN(CCCNCc1ccc2ccccc2c1)CCCNCc1ccc2ccccc2c1", "note": "[TCMDC-137908]", "% Inhibition": 106.3}
{"compound": "O=C(/C=C/c1ccc(Cl)cc1)NCCCCCN1CCCN(C(=O)Nc2ccc(F)c(Cl)c2)CC1", "note": "[TCMDC-136101]", "% Inhibition": -6.119}
{"compound": "O=S(=O)(Nc1cccc(CCN2CCCCC2CCN2CCCC2)c1)c1ccc(-c2ccccc2)cc1", "note": "(stereo not drawn) [TCMDC-134093]", "% Inhibition": 39.18}
{"compound": "CCOc1ccc2nc(NC(=O)c3csnn3)sc2c1", "note": "[TCMDC-125075]", "% Inhibition": 43.02}
{"compound": "CNC(=O)c1cnc(Nc2ccc(OCC(O)CN(C)C)cc2)nc1Nc1cccc(OC)c1", "note": "(stereo not drawn) [TCMDC-141387]", "% Inhibition": 95.62}
{"compound": "N=C(N=C(NCCCCCCNC(=NC(=N)NCc1ccc(Cl)c(Cl)c1)N1CCCCC1)N1CCCCC1)NCc1ccc(Cl)c(Cl)c1", "note": "[TCMDC-131816]", "% Inhibition": 118.5}
{"compound": "COc1ccc2nccc([C@@H](O)CN3CCC(NCCOc4ccncc4)CC3)c2c1", "note": "[TCMDC-140574]", "% Inhibition": 11.37}
{"compound": "Nc1cccc(CNCc2cccc(-c3ccc(-c4nc5ccc(C(F)(F)F)cc5[nH]4)cc3)c2)c1", "note": "[TCMDC-132935]", "% Inhibition": -40.76}
{"compound": "CN(C1CCC(NC(=O)/C=C/c2ccccc2)CC1)C1CC2(CCN(C(=O)OC(C)(C)C)CC2)c2ccccc21", "note": "(stereo not drawn) [TCMDC-132880]", "% Inhibition": 63.78}
{"compound": "CCN1CCN(Cc2c(O)ccc3c(=O)c(Oc4cc(C)cc(C)c4)c(C(F)(F)F)oc23)CC1", "note": "[TCMDC-125696]", "% Inhibition": 11.78}
{"compound": "COc1cc2nc(N3CCC(CNC(=O)c4ccc(-c5ccc(Cl)cc5)cc4)CC3)nc(N)c2cc1OC", "note": "[TCMDC-138718]", "% Inhibition": 145.1}
{"compound": "O=C(NC1CC1)c1ccc(N2CCC(c3ccccc3)CC2)nc1", "note": "[TCMDC-134590]", "% Inhibition": 17.19}
{"compound": "CCOc1ccc(-c2nc(NC(=O)CS(=O)(=O)c3ccccc3)sc2C)cc1", "note": "[TCMDC-123524]", "% Inhibition": 43.85}
{"compound": "COc1ccc2nccc([C@@H](O)CN3CCC(NC(=O)[C@@H]4Cc5ccccc5CN4C(=O)OC(C)(C)C)CC3)c2c1", "note": "[TCMDC-141035]", "% Inhibition": 29.65}
{"compound": "CCCCCCC(C)c1cc(O)c2c(c1)OC(C)(C)C=C2c1ccncc1", "note": "(stereo not drawn) [TCMDC-131636]", "% Inhibition": -3.085}
{"compound": "Cc1ccc(CCNCC(O)c2cccc(C(F)(F)F)c2)cc1", "note": "(stereo not drawn) [TCMDC-131447]", "% Inhibition": 15.63}
{"compound": "CC(CN(C)C)Oc1ccc2[nH]c(-c3cccc(OCc4ccccc4)c3)nc2c1C#N", "note": "(stereo not drawn) [TCMDC-133767]", "% Inhibition": 6.337}
{"compound": "Cc1c(CNCCCNc2cc(=O)c3ccccc3[nH]2)sc(C(F)=C(F)F)c1Br", "note": "[TCMDC-141189]", "% Inhibition": -2.633}
{"compound": "COc1cc(C(=O)Nc2cccc(-c3cn4ccc(C)cc4n3)c2)cc(OC)c1OC", "note": "[TCMDC-125384]", "% Inhibition": 26.29}
{"compound": "Cc1cc(N[C@@H](Cc2ccccc2)C(=O)Nc2ccccc2)nc(Nc2ccccc2)n1", "note": "[TCMDC-134736]", "% Inhibition": -2.834}
{"compound": "NC(N)=NC(=O)Nc1cc(Cl)c(Br)c(Cl)c1", "note": "[TCMDC-137507]", "% Inhibition": -11.69}
{"compound": "CC(C)c1ccc(NC(=O)N[C@H]2CCN(CCCCCNC(=O)/C=C/c3ccc(Cl)c(Cl)c3)C2)cc1", "note": "[TCMDC-139510]", "% Inhibition": 104.6}
{"compound": "CCN(CC)c1ccc(-c2nc3ncc(Cl)cc3[nH]2)cc1", "note": "[TCMDC-125094]", "% Inhibition": 7.94}
{"compound": "CC(C)(C)CNc1noc(-c2sccc2Br)n1", "note": "[TCMDC-134187]", "% Inhibition": -20.57}
{"compound": "Cc1ccc2nc(C)cc(N/N=C/c3ccccc3[N+](=O)[O-])c2c1", "note": "[TCMDC-123975]", "% Inhibition": -3.364}
{"compound": "O=C(CCN1CCCCC1)Nc1ccc(Nc2nccc(NCC(O)c3ccccc3)n2)cc1", "note": "(stereo not drawn) [TCMDC-136464]", "% Inhibition": -29.58}
{"compound": "CS(=O)(=O)NCCCNCc1cccc(-c2cccc(-c3nc4ccc(F)cc4[nH]3)c2)c1", "note": "[TCMDC-133075]", "% Inhibition": -24.93}
{"compound": "O=C(NCc1ccc(F)cc1)Nc1ccc(-c2ccc(-c3nc4ccccc4[nH]3)cc2)cc1", "note": "[TCMDC-133299]", "% Inhibition": -2.169}
{"compound": "Nc1nccc2ccc(-c3ccnc(NCc4cccnc4)n3)cc12", "note": "[TCMDC-136735]", "% Inhibition": -3.627}
{"compound": "N#Cc1ccc2c(c1)CCN(CCC1CCC(NC(=O)c3cc4ccc(Br)cc4[nH]3)CC1)C2", "note": "(stereo not drawn) [TCMDC-139195]", "% Inhibition": -25.15}
{"compound": "O=C(N[C@H]1CCN(CCc2ccc(O[C@H]3CCNC3)cc2)C1)c1ccc(Cl)c(Cl)c1", "note": "[TCMDC-141066]", "% Inhibition": 34.25}
{"compound": "Cc1ccc(C)c(S(=O)(=O)NCC2CCN(Cc3ccc(O)cc3)CC2)c1", "note": "[TCMDC-141802]", "% Inhibition": 45.59}
{"compound": "O=C(c1cccc(-c2cccc(-c3nc4ccccc4[nH]3)c2)c1)N1CCCCC1CN1CCC(O)C1", "note": "(stereo not drawn) [TCMDC-132311]", "% Inhibition": -3.438}
{"compound": "CC(C)(C)C1CCc2nc(N)nc(N)c2C1", "note": "(stereo not drawn) [TCMDC-137954]", "% Inhibition": 82.06}
{"compound": "Cc1cccc2[nH]c(-c3ccc(-c4ccc(CN5CCN(CCO)CC5)cc4)s3)nc12", "note": "[TCMDC-133027]", "% Inhibition": 2.277}
{"compound": "Cc1[nH]c(C)c(-c2ccc(OCCCc3ccccn3)cc2)c(=O)c1Br", "note": "[TCMDC-135795]", "% Inhibition": 65.53}
{"compound": "Cc1cccc2nc(-c3cccc(-c4cccc(CNCCNC(=O)c5ccnn5C)c4)c3)[nH]c12.O=C(O)C(F)(F)F", "note": "[TCMDC-133005]", "% Inhibition": -4.375}
{"compound": "CCOC(=O)N1NC(=O)N(c2ccccc2)C1(c1ccccc1)c1ccccc1", "note": "[TCMDC-142002]", "% Inhibition": -11.41}
{"compound": "CC(C)C[C@@H](/C=N/N1CCOC1=O)NC(=O)[C@H](CC(C)C)NC(=O)c1ccc(OCCN2CCOCC2)cc1", "note": "[TCMDC-136170]", "% Inhibition": -12.99}
{"compound": "O=C(Cc1cnc[nH]1)Nc1cccc(-c2cccc(-c3nc4ccc(F)cc4[nH]3)c2)c1", "note": "[TCMDC-136943]", "% Inhibition": 10.3}
{"compound": "Cc1cc(C(=O)Nc2ccc(-c3nc4ccccc4[nH]3)cc2)ccc1[N+](=O)[O-]", "note": "[TCMDC-123604]", "% Inhibition": 62.44}
